Screening results from PubChem BioAssay.
Hits are enriched below; roughly 2.8% of the tested compounds scored in any of these assays.
Pol eta inh-1: qHTS for Inhibitors of Polymerase Eta. DNA polymerase eta (Homo sapiens), Q9Y253. recombinant Pol eta, fluorescent DNA replication assay. Potency, µM (titrated, usually from 114 µM), actives largely listed as inhibitors. 390,000 tested, 1.2% active. AID 588591, 2011
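Fluorescent replication assay: 50 nM final substrate added after a 15 min room-temperature compound preincubation with 10 nM enzyme. Signal taken at 0 min and again at 10 min.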
Pol iota inh: qHTS for Inhibitors of Polymerase Iota. AID 588590, 2011. DNA polymerase iota (Homo sapiens), Q9UNA4. Potency, µM (series often up to 115 µM), most hits filed as inhibitors. Pol iota fluorescent replication assay, 10 min. 390,000 tested, 1% active
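Fluorescent replication assay read twice, at 0 min and 10 min after adding 50 nM (final) substrate. Enzyme (10 nM) and compounds were first incubated 15 min at room temperature; enzyme-free buffer wells were negative controls.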
PI5P4K alpha inh: qHTS for Inhibitors of phosphatidylinositol 5-phosphate 4-kinase (PI5P4K); Phosphatidylinositol 5-phosphate 4-kinase type-2 alpha (Homo sapiens), P48426; PI5P4Kalpha enzyme, ADP-Glo luminescence, 60 min; stronger effect = lower value; max response, %; 330,000 tested, 1.2% active; AID 652105, 2013; active means max response of -50% or lower; inconclusive means between -30% and -50%; inactive means -30% or higher; further: value at the top dose of about 77 µM
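ADP-Glo luminescence end-point read after a 60 min room-temperature kinase reaction of PI5P4Kalpha plus substrate, initiated with ATP at 5 microM final. Buffer: 0.038 M HEPES pH 7.4, EGTA, 0.1% CHAPS, 5% DMSO.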
WRN helicase inh: qHTS for Inhibitors of WRN Helicase; Bifunctional 3'-5' exonuclease/ATP-dependent helicase WRN (Homo sapiens), Q14191; 360,000 tested, 0.46% active; Potency, µM (top dose mostly 114 µM), actives largely listed as inhibitors; AID 651768, 2012; WRN helicase unwinding, fluorescent forked duplex, kinetic; further: nearly all actives have a fitted effect of over 55% in size
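Fluorescence dequenching readout, ex 525 nm/em 598 nm, kinetic mode: forked duplex DNA (100 nM final) with adjacent fluorophore and quencher unwound by WRN (20 nM final) with 2 mM ATP. Compound preincubation 15 min, room temperature.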
Pol beta inh: qHTS Assay for Inhibitors of DNA Polymerase Beta. P06746. Pol beta primer extension/strand displacement, fluorescence kinetic. Potency, µM (series often up to 114 µM), actives largely listed as inhibitors. 340,000 tested, 1.3% active
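Reaction started by 50 nM substrate onto compound-treated Pol beta (10 nM, 15 min preincubation, room temperature); plates read at 0 min and 10 min. Normalized concentration-effect data fitted by four-parameter Hill equation.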
Pol kappa inh-1: qHTS for Inhibitors of Polymerase Kappa | purified Pol kappa, fluorescent DNA synthesis assay, 10 min | 400,000 tested, 0.53% active | Potency, µM (doses to about 107 µM), hits mostly inhibitors | DNA polymerase kappa (Homo sapiens), Q9UBT6
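10 nM Pol kappa preincubated 15 min at room temperature with compounds, then reaction started with substrate at 50 nM final. Fluorescence read kinetically at 0 and 10 min; buffer-only wells served as negative control.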
GALK confirm: Confirmation Assay for Inhibitors of Human Galactokinase (GALK); shares compounds with Pol eta inh-1; purified GALK, Kinase-Glo ATP depletion luminescence; Potency, µM (doses to about 115 µM), hits mostly inhibitors; 150 tested, 70% active; AID 2015, 2009
Redox cycling: Confirmatory Assay for Inhibitors of Human Galactokinase (GALK): Phenol-HRP redox assay counterscreen. shares compounds with Pol eta inh-1. Phenol red-HRP H2O2 redox cycling, absorbance 600 nm. Potency, µM (titrated, usually from 115 µM), usual class: inhibitors. 150 tested, 40% active. AID 2035, 2009
HEK293 tox: Secondary Assay for Inhibitors of Human Galactokinase (GALK): HEK-293 Cell Viability Assay; shares compounds with Pol eta inh-1; HEK-293 viability, ATP luminescence (CellTiter-Glo), 24/48 h; Potency, µM (doses to about 46.1 µM), hits mostly inhibitors; 170 tested, 10% active
Pol kappa inh-2: qHTS for Inhibitors of Polymerase Kappa: Confirmatory Assay for Cherry-picked Compounds | 920 tested, 76% active | Potency, µM, actives largely listed as inhibitors | shares compounds with Pol eta inh-1 | purified Pol-kappa, fluorescent strand-displacement substrate
Pol eta inh-2: qHTS for Inhibitors of Polymerase Eta: Confirmatory Assay for Cherry-picked Compounds; 2,600 tested, 64% active; Potency, µM, hits mostly inhibitors; Pol eta primer extension, TAMRA/BHQ fluorescence, 10 min; shares compounds with Pol eta inh-1
Hits are given with their value; i = inactive; ? = inconclusive; nt = no result shown; [ ] = dose if it differs, or a comment. Unless noted, the call rests on the fitted dose curve; in most records, active means well fitted curve in the direction sought with a large enough effect; inconclusive means small, poorly fitted or top-dose-only effect, or another doubt; inactive means no such curve, though single readings can be large; an effect the other way counts as inactive or inconclusive.

SMILES	Pol eta inh-1	Pol iota inh	PI5P4K alpha inh	WRN helicase inh	Pol beta inh	Pol kappa inh-1	Pol eta inh-2	others
COc1ccccc1N1CCN(C(CNC(=O)C(=O)NCCCN(C)C)c2cccnc2)CC1 (stereo not drawn)	i	i	nt	nt	?	i	nt
O=C(Nc1ccc(Nc2ccncc2)cc1)c1ccc([N+](=O)[O-])cc1	i	i	i	i	?	i	nt
CC1CN(c2ccccc2)c2nc3c(c(=O)[nH]c(=O)n3C)n2C1 (stereo not drawn)	i	i	i	i	i	i	nt
Nc1ccc(-c2c3ccc(=O)cc-3oc3cc(O)ccc23)cc1C(=O)O	20µM	25µM	i	?	45µM	79µM	30	Pol kappa inh-2=15
O=C(N/N=C/c1ccncc1)c1cc([N+](=O)[O-])cc([N+](=O)[O-])c1O	25µM	?	?	i	i	i	?
COc1cc(/C=C2\CCC/C(=C\c3ccc(O)c(OC)c3)C2=O)ccc1O	i	?	i	i	i	i	nt
C/C(CC(=O)Nc1cccc(Cl)c1Cl)=N\NC(=O)C(=O)N1CCCC1	i	i	i	i	i	i	nt
O=C(O)c1cc(N/N=C/C=C/c2ccccc2)ccc1Cl	i	i	i	i	?	i	nt
CCc1sc(/C=C(/C#N)C(N)=S)cc1[N+](=O)[O-]	20µM	?	-83.3	?	?	i	42.6
Cc1ccc(S(=O)(=O)N2CCN(C(C)CC(=O)O)CC2)cc1 (stereo not drawn)	i	i	i	i	i	i	nt
Cc1ccc([N+](=O)[O-])c(Oc2ncnc3c2oc2ccccc23)c1	i	i	nt	nt	i	i	nt
Cc1cc(C)c(NC(=O)c2sc3nc(C)cc(C)c3c2NC(=O)c2ccccc2)c(C)c1	i	i	nt	nt	i	i	nt
O=C1ON=C(c2ccccc2)/C1=C/c1ccc(O)c(O)c1	22µM	?	-59	?	i	i	60	GALK confirm=?;Redox cycling=i;HEK293 tox=i
CCOc1cccc(C2/C(=C(/O)c3ccc4c(c3)CC(C)O4)C(=O)C(=O)N2CCN2CCOCC2)c1 (stereo not drawn)	i	i	i	i	i	i	nt
COc1ccccc1C1N=C(Nc2nc3ccccc3o2)NC2=C1C(=O)CC(C)(C)C2 (stereo not drawn)	nt	i	nt	nt	nt	i	nt	HEK293 tox=i
N#CC1=C(N)Oc2n[nH]c(-c3cccnc3)c2C1c1ccc([N+](=O)[O-])o1 (stereo not drawn)	28µM	?	-59	?	i	?	67
Cc1cc(C)cc(NC(=O)CSc2nnc(CNC(=O)c3ccco3)n2C)c1	i	i	i	i	nt	i	nt
Clc1ccc2c(Cl)cc[n+](CCC3CCCCC3)c2c1	nt	i	nt	nt	nt	i	nt
N#Cc1c(N)n(-c2cccc(C(=O)O)c2)c2nc3ccccc3nc12	40µM	i	i	i[11.6 µM]	i	i	54
Cc1nn(Cc2noc(C(=O)NCC3CCCO3)n2)c(C)c1Br (stereo not drawn)	i	i	i	i	i	i	nt	GALK confirm=i;Redox cycling=i;HEK293 tox=i
CCCCC1(C)OC(=O)C(=Cc2ccc(-c3ccc(Cl)c(C(=O)O)c3)o2)C(=O)O1 (stereo not drawn)	20µM	?	i	?	16µM	?	27
O=C(Nc1ccc(O)cc1)c1ccc2c(c1)C(=O)N(Cc1ccco1)C2=O	14µM	?	-57	?	i	i	67
CCOc1ccc(Nc2cc(C)c3ccccc3n2)cc1	i	i	i	i	i	i	nt
CC(=O)OCC1=C(C(=O)O)N2C(=O)C(NC(=O)Cn3nc(C(F)F)c(Cl)c3C)C2SC1 (stereo not drawn)	20µM	?	i	i[11.6 µM]	28.2µM	50.1µM	60.1
N=C1/C(=C/c2cccs2)C(=O)N=C2SN=C(SCc3ccccc3)N12	25µM	?	i	?	?	i	nt	GALK confirm=42µM;Redox cycling=i;HEK293 tox=i
SMILES	Pol eta inh-1	Pol iota inh	PI5P4K alpha inh	WRN helicase inh	Pol beta inh	Pol kappa inh-1	Pol eta inh-2	others
CCOC(=O)C1=C(C)OC2(O)c3ccccc3C(=O)C12O (stereo not drawn)	40µM	1.6µM	i	i	i	i	nt	GALK confirm=27µM;Redox cycling=19µM;HEK293 tox=i
COc1cccc(C(C)(O)c2nc(-c3cccc(C(C)C)c3)cs2)c1 (stereo not drawn)	nt	nt	i	i	nt	nt	nt
CCOCCCNC(=O)c1c[nH]c2ccc(S(=O)(=O)Nc3cccc(Cl)c3C)cc2c1=O	32µM	?	nt	nt	28µM	?	85	Pol kappa inh-2=21
CC[C@@H]1CC2=C(C(=O)OC(C)(C)O2)[C@H](c2ccc(F)cc2)O1	nt	nt	i	i	nt	nt	nt
O=C1CC(c2ccccc2)CC2=C1C1(CCCC1)N=C(Nc1nc3ccccc3o1)N2 (stereo not drawn)	nt	nt	nt	nt	nt	nt	nt	HEK293 tox=i
COc1ccc(N=Nc2ccc(N)nc2N)cc1	i	i	i	i	i	i	nt
O=C(O)CCc1ccc(S(=O)(=O)Nc2ccc(OCc3ccccc3)cc2)cc1	22µM	?	i	i	?	?	67
Cc1c(Cl)cnn1CC(=O)NC1C(=O)N2C(C(=O)O)=C(CSc3nnnn3C)CSC12 (stereo not drawn)	22µM	?	i	i[11.6 µM]	20µM	?	43
CCc1ccc(OCCCCn2c(CCNC(=O)C3CCCCC3)nc3ccccc32)cc1	nt	i	nt	nt	nt	i	nt
Cc1oc(-c2ccccc2F)nc1CS(=O)CC(=O)NCc1ccc(Cl)cc1 (stereo not drawn)	i	i	i	i	i	i	nt
O=C1c2ccc(-c3ccc(F)cc3OCc3ccccc3)cc2S(=O)(=O)c2cccc(C(=O)N3CCN(c4ncc(Br)cn4)CC3)c21	i	i	i	i	nt	i	nt
Cc1ccc(-c2nnn(CC(=O)NCC3CC3)n2)o1	i	i	i	i	i	i	nt
